Compound activity (PubChem BioAssay)
Pf apPOL inh – Pf-apPOL inhibitors, biochemical, fluorescence | Recombinant Pf-apPOL, molecular beacon fluorescence, 1.5 h | inhibition, % at 10 µM | actives 0.25% (n = 210,000)
mHTT CaM bind – mutant huntingtin-calmodulin interaction inhibitors – biochemical, AlphaScreen, primary screen | inhibition, % at 15 µM | P42858 | AlphaScreen His-mHTT/GST-CaM binding, luminescence | AID 1671202, 2021 | actives 3.6% (n = 190,000)
Target sequence (P42858 whole entry, looked up, change not shown): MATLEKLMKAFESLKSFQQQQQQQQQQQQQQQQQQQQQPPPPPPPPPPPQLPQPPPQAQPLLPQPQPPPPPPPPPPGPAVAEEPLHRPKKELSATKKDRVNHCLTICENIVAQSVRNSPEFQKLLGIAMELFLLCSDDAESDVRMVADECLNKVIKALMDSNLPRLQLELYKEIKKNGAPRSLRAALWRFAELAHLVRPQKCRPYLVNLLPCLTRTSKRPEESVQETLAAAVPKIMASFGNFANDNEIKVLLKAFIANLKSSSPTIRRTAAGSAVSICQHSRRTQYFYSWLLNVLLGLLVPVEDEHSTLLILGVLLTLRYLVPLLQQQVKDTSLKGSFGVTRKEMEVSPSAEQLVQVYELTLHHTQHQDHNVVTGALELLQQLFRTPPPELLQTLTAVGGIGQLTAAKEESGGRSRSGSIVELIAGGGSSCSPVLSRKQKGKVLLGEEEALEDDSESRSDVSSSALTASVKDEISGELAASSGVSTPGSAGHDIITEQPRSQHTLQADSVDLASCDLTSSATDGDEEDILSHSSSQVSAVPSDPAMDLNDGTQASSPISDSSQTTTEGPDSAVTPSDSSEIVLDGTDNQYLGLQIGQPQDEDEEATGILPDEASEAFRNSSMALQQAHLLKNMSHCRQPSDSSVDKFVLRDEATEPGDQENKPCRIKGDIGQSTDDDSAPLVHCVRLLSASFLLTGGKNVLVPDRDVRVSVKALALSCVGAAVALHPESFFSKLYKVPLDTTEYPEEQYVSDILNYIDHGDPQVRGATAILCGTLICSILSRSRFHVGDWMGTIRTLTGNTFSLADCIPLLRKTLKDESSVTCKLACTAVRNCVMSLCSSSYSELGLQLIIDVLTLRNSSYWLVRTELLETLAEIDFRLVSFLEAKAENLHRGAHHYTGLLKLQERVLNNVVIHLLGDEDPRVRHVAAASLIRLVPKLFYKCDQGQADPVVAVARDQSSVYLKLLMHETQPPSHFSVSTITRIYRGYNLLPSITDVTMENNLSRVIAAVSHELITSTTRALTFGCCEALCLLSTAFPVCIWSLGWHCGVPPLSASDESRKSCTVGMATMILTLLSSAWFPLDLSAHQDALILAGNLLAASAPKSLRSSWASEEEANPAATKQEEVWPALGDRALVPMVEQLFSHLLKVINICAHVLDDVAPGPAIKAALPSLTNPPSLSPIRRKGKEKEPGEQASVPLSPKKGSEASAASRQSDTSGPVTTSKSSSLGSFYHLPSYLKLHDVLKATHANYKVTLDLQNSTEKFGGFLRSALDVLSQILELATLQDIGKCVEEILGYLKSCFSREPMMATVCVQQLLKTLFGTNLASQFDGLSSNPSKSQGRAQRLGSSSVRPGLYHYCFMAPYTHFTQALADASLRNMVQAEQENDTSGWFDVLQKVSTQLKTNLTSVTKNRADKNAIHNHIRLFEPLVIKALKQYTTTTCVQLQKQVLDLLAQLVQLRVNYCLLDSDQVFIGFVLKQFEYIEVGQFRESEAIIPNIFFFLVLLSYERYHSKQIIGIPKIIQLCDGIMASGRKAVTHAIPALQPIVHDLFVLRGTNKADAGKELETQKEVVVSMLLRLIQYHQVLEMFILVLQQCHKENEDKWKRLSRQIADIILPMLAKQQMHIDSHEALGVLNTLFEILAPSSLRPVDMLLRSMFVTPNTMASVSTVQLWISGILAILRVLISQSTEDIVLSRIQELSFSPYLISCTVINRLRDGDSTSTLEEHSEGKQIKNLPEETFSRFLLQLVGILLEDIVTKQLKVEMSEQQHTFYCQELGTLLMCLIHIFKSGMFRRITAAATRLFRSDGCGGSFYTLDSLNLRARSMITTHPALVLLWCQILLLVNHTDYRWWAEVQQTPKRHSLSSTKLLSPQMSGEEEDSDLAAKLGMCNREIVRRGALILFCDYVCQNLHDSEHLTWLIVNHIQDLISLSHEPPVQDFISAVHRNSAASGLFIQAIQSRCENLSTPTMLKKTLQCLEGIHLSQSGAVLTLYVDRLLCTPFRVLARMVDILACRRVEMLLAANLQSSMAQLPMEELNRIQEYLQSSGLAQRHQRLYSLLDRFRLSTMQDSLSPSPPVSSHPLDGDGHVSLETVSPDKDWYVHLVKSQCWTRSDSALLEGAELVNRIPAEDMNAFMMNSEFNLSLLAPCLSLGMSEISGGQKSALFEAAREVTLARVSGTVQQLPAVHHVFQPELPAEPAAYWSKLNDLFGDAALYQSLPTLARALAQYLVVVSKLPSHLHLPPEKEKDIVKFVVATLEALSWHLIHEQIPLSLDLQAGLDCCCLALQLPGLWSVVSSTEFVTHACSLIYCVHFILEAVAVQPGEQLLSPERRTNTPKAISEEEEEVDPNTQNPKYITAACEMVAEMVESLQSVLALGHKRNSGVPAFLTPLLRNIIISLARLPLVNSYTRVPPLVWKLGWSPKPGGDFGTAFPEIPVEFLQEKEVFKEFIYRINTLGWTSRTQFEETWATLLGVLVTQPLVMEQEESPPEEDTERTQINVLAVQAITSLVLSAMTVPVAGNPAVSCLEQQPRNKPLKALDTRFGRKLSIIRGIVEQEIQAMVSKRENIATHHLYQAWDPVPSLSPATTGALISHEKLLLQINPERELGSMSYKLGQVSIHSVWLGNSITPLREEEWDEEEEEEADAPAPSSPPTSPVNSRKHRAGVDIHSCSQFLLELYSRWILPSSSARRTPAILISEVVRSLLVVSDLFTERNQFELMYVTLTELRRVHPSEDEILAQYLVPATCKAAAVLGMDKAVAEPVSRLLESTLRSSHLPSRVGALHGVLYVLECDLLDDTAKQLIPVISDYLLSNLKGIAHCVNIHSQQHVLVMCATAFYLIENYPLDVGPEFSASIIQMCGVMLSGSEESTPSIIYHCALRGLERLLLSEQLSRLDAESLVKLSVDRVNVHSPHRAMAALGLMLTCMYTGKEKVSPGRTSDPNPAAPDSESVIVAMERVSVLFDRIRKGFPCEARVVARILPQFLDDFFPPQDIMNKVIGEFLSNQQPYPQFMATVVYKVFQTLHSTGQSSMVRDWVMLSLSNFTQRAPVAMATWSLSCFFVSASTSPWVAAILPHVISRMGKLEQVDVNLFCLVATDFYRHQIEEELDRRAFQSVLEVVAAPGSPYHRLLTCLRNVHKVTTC
Of the large screens only hits and unclear results are named; the others gave an inactive call; ! = a repeat was not active. Shown is part of a subset that was picked to be rich in hits. No stated cut-off is given here; in the data, active means inhibition above about 50%; inactive means the rest.

Cc1ccc(C2=N/C(=C\c3ccccc3Br)C(=O)O2)cc1[N+](=O)[O-]	none
CN(CC(=O)N1CCc2ccccc21)S(=O)(=O)c1ccc2[nH]c3c(c2c1)CCCC3	none
CCOc1ccccc1/C=C1\C(=O)Nc2ccc(Br)cc21	mHTT CaM bind 63.0
CC(C)(C)n1nc2c(c1NC(=O)COc1ccc(Cl)cc1Cl)CSC2	none
Cc1ccc(S(=O)(=O)Nc2ccc(Nc3ccc(-n4cccn4)nn3)cc2)c(C)c1	mHTT CaM bind 100.0
O=C(Nc1ccc(-c2nc3ncccc3o2)cc1)c1ccccc1I	none
CCN(Cc1ccccc1)C(=O)c1ccc2c(c1)CCC(=O)N2CC	none
Cc1sc(-c2ccncc2)nc1-c1c[nH]c2ccccc12	none
Cc1nc2c(C(=O)NC3CC3)cnn2c(C)c1Cc1cccc(Br)c1	mHTT CaM bind 92
N=C1S/C(=C\c2ccc(-c3ccc(Cl)c(C(=O)O)c3)o2)C(=O)N1c1nccs1	mHTT CaM bind 99
COC(=O)c1cccc(C(=O)N2CCN(c3cc(C)ccc3C)CC2)n1	none
Cc1cccc(CNC(=O)c2c(C)sc3ccn(C)c(=O)c23)c1	none
COc1ccc(OC)c(NC(=O)CSc2ncnc3c2sc2ccccc23)c1	none
CCOC(=O)N1CCC2(CC1)N=C(c1ccc(F)cc1)CC(c1cc(Cl)ccc1O)N2 (stereo unspecified)	none
O=C(CCC1CCN(c2cc(NC3CC3)ncn2)CC1)NCCN1CCc2ccccc2C1	none
Cn1c(CSCC(=O)Nc2ccccc2)nnc1SCc1ccc(OC(F)(F)F)cc1	none (no result: mHTT CaM bind)
O=C(Nc1cccn2c(C3CCC3)nnc12)C1CCCO1 (stereo unspecified)	none
COc1ccc(-c2cc3nc4c(c(=O)n3[nH]2)CN(C(=O)c2ccco2)CC4)cc1	none
Cc1ccc(C(=O)N2CCC(CCNS(=O)(=O)c3cccc4nsnc34)CC2)cc1	mHTT CaM bind 51.5
CCCn1cc2c3c(cccc31)CN(C(=O)c1cccc(F)c1)CC2	mHTT CaM bind 66
Cc1ccccc1CC(=O)Nc1nnc(C2CC(=O)N(c3ccccc3)C2)o1 (stereo unspecified)	mHTT CaM bind 50
CCOc1cccc(/C=C2\C(=O)Nc3ccc(Br)cc32)c1O	mHTT CaM bind 58.0
Clc1ccc(Cc2nc(-c3cccc(-c4ccn[nH]4)c3)no2)cc1	mHTT CaM bind 91
Cc1cccc(NC(=O)c2ccnc(N3CCNC(c4ccccc4)C3)c2)c1 (stereo unspecified)	none
O=[N+]([O-])c1ccccc1CN1CCOCC1	none
COc1ccc(C(=O)Oc2cc(C)[nH]c(=O)c2[N+](=O)[O-])cc1	mHTT CaM bind 97
Cc1cc(Cl)ccc1NC(=O)C(=O)NCc1cccnc1	none
CNc1nccc(N2CCC(CC(=O)NCCOC)CC2)n1	none
CC(C)(C)n1nc2c(c1-n1cccc1)CN(C(=O)c1cc(-c3ccco3)[nH]n1)C2	Pf apPOL inh 82, mHTT CaM bind 99
COc1cccc(C2=NN(C(=O)CN3CCOCC3)C(c3ccccc3F)C2)c1 (stereo unspecified)	none
CCN1c2cc(C)ccc2-n2cccc2C12CCN(C(=O)Nc1ccccc1Cl)CC2	none
CCOc1ccc(C(=O)Nc2cccc(OC)c2)cc1Br	none
O=C(NCc1cc(F)cc(F)c1)C1CCCN(c2cnc3nccnc3c2)C1 (stereo unspecified)	none
COc1cc(C(=O)NCc2ccc(C(=O)O)cc2)cc(OC)c1OC	none
Cc1ccc(C2=NC3(CCN(CC(=O)NCc4ccc(Cl)cc4)CC3)NC2=O)cc1	none
CCN1CCn2c(nc3cc(C(=O)NCc4ccc(F)cc4)ccc32)C1=O	none
COc1ccc(N2CC(C(=O)NC3CC3)CC2=O)cc1 (stereo unspecified)	none
CC(C)(C)c1ccc(C(=O)N2CCC(=O)N([C@H](COCc3ccccc3)Cc3ccccc3)CC2)cc1	none
COc1ccccc1CNC(=O)CN1CCN(c2ccccc2F)C1=O	none
Cc1csc(CN2CCN(C(=O)c3cc(Cl)ccc3Cl)CC2)n1	none
Fc1ccc(NC(=S)NCCCn2ccnc2)c(F)c1	none (no result: mHTT CaM bind)
O=C(NCCN1CCCC1)c1nnc(N2CCCCC2)c2ccccc12	none
O=C(NCc1ccco1)c1nnn(-c2ccc(Cl)cc2)c1-c1cccnc1	none
COc1ccc(Nc2cc(C)c3cc(C)ccc3n2)cc1	mHTT CaM bind 56
COc1cc(C(=O)Nc2sc3c(c2C(=O)O)CCC(C)C3)cc(OC)c1OC (stereo unspecified)	none
CCOC(=O)C1CCN(c2nc(-c3cccc(C)c3)nnc2C)CC1	mHTT CaM bind 57.9
CN1C(=O)C2CCCCN2c2ccc(C(=O)N3CCN(c4ccc(Cl)cc4)CC3)cc21 (stereo unspecified)	mHTT CaM bind 68
Cn1c(C(=O)N2CCC(N3CCCCC3)CC2)cc2c1CCN(Cc1ccccc1)C2	none
Cc1ccc(N2CC(C(=O)NCc3ccccc3)CC2=O)cc1 (stereo unspecified)	none
Cc1cc(C(=O)NCCSCc2ccc([N+](=O)[O-])cc2)c(C)o1	none (no result: mHTT CaM bind)
O=[N+]([O-])c1cc(C(F)(F)F)cc([N+](=O)[O-])c1Sc1nnnn1-c1ccccc1	mHTT CaM bind 100.0
CC(C)CN1CCn2cc(C(=O)NCc3ccccc3Cl)nc2C1	none
N#C/C(=C\c1cccc(Br)c1)c1nn(CCO)c(N)c1C#N	none
COc1nc(-c2cccs2)cc(-c2ccc(C)cc2)c1C#N	Pf apPOL inh 53.3
CCC(=O)N1CCN(c2nc3c(s2)CC(C(=O)N2CCN(C(C)C)CC2)CC3)CC1 (stereo unspecified)	none
CCC(C)c1ccc(OCCCCN2CCN(C)CC2)cc1 (stereo unspecified)	mHTT CaM bind 54.2
Cc1ccccc1N1CCN(CCOc2cccc(Cl)c2)CC1	mHTT CaM bind 93.2
CCCn1c2ccc(C(C)=O)cc2c2cc(C(C)=O)ccc21	none
CCCCNC(=O)C1CC(c2cc(OC)c(OC)c(OC)c2)=NO1 (stereo unspecified)	none
O=[N+]([O-])c1cccc(N=Cc2[nH]c3ccc(Br)c(Cl)c3c2O)c1	none
OCCSc1nnc(COc2ccc(Br)cc2)n1-c1ccccc1	mHTT CaM bind 57.3
Cc1ccsc1/C=C1\SC(c2ccccc2)=NC1=O	none
CC(=O)N1CCC2(CC1)N=C(c1ccc(C)cc1C)CC(c1cc(Cl)ccc1O)N2 (stereo unspecified)	mHTT CaM bind 88
Clc1ccc(C2CC(c3ccccc3)Nc3ncnn32)cc1 (stereo unspecified)	none
CC1CN(Cc2cc([N+](=O)[O-])c3cccnc3c2O)CC(C)O1 (stereo unspecified)	mHTT CaM bind 100
Cc1cc(=O)n(CC(=O)Nc2cc(F)cc(F)c2)c(N2CCCC2)n1	none
c1ccc2c3c([nH]c2c1)-c1nonc1CC3	Pf apPOL inh 93!
CC1CCCCN1C(=O)c1ccc2c(c1)Sc1ncccc1C(=O)N2C(C)C (stereo unspecified)	none
CC(=O)N1CCCC1c1nc2cc(-c3ccc(F)cc3F)ccc2o1 (stereo unspecified)	none
COc1ccc(NC(=O)CCC2CCCCC2)cc1OC	none
O=C(Nc1cccc2c1C(=O)NC2=O)c1ccc(Cl)s1	mHTT CaM bind 100
COc1ccc(-c2nnc(C)c(N3CCC(C)CC3)n2)cc1	none
COc1ccc(-c2nc3cc(C)ccn3c2NC(=O)C2CCCC2)cc1	none
